The source made the active and inactive calls. The rule behind the calls is not given here.
Test: inhibition of 3D7 malaria parasite growth – strain 3D7 (AID 2306);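 note: 0% = DMSO wells and 100% = chloroquine plus artemisinin control wells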
Settings: P. falciparum 3D7 erythrocytic growth, LDH absorbance, 72 h; at 2 µM; hits give high values

Growth inhibition, active:
O=C(Nc1ccc2nccc(N3CCN4CCC[C@H]4C3)c2c1)c1ccc(Cl)c(Cl)c1 101%
NC(=O)c1cccc(C(=O)Nc2cccc(-c3ccc(-c4nc5ccccc5[nH]4)s3)c2)c1 95%
COc1ccc(CCNCCCCCCNCCc2ccc(-c3ccccc3)cc2)cc1OC 99%
CC(ON1C(N)=NC(N)=NC1(C)C)c1ccccc1 (stereo not given) 96%
CC(C)CCN1CCC(Oc2cccc(NC(=O)c3ccc(C(F)(F)F)cc3)c2)CC1 98%
CCc1cn2c3c(cc(C(=O)N[C@@H](Cc4ccccc4)[C@H](O)CNC4CC4)cc13)N(CC)S(=O)(=O)CC2 98%
Cc1cccc2[nH]c(-c3ccc(-c4cccc(NC(=O)C(C)CN(C)C)c4)s3)nc12 (stereo not given) 92%
CCn1c(C(C)C)cc2c3c(N)nc(N)nc3ccc21 92%
COc1ccc(NC(=O)Nc2cccc(-c3ccc(-c4nc5c(C)cccc5[nH]4)s3)c2)cc1 101%
C=C(C)C1CC=C(CN2CCC(N3CCc4cc(NC(=O)c5cc(C)on5)ccc43)C2)CC1 (stereo not given) 90%
O=C(Nc1ccccc1Cl)c1cc2ccccc2cc1O 94%
CCCCN1CCN(Cc2cccc(NC(=O)c3ccc(Cl)c(Cl)c3)c2)CC1 88%
c1cn(-c2ccc(CNc3nccc(Nc4ccc(OCCN5CCOCC5)cc4)n3)cc2)cn1 100%
CCN(Cc1ccccc1)C1CCN(Cc2cc(Br)ccc2O)CC1 97%
O=C(Nc1ccc(OC2CCN(Cc3ccc(F)cc3)CC2)c(Cl)c1)c1ccccc1 90%
COc1ccccc1NC(=O)NC1CCN(CCCCCNC(=O)/C=C/c2ccc(Cl)c(Cl)c2)CC1 100%
CCOC(=O)NC1=NC(C)(C)N(OCCCOc2ccc(C)cc2C)C(NC(=O)OCC)=N1 95%
Cc1ccc2c(c1)c(-c1ccccc1)c(-c1ccccc1)n2CC(O)CN1CCN(CC=Cc2ccccc2)CC1 (stereo not given) 98%
COc1ccc2nccc(NC(=O)C3(O)CCC(NCc4ccc5c(c4)NCCS5)CC3)c2n1 (stereo not given) 93%
O=C(NCc1ccc(F)cc1)c1cnc(N2CCN(c3ccncc3)CC2)c(Cl)c1 98%
CC1(C)N=C(N)N=C(N)N1OCCc1ccccc1 96%
Cc1ccccc1C1CCN(C2CCC(NC(=O)c3cc4cc(C(C)C)ccc4[nH]3)CC2)CC1 (stereo not given) 99%
O=C(NCC1CCN(Cc2cccc(C(F)(F)F)c2)C1)c1cc(-c2cccc(Cl)c2)cs1 (stereo not given) 93%
COc1ccc(CCNCCCCCCNCCc2ccc(Cl)c3ccccc23)cc1OC 100%
Cn1nccc1C(=O)NCCNCc1cccc(-c2csc(-c3nc4ccccc4[nH]3)c2)c1 101%
c1ccc(COc2ccccc2COc2ccccc2-c2ccc3cccnc3n2)cc1 87%
O=C(/C=C/c1ccc(Cl)c(Cl)c1)NCCCCCN1CCC(NC(=O)Nc2ccc(F)c(Cl)c2)CC1 100%
CN(C)Cc1cccc2[nH]c(-c3csc(Cc4cc(Cl)ccc4OCc4ccccc4)n3)nc12 100%
Cc1c(-c2cccc(C(C)(C)NC3CCN(Cc4ccccc4)CC3)c2)cnc(N)c1C 100%
CCc1sc(N2CCN(C)CC2)nc1C(=O)Nc1ccc(F)cc1C(F)(F)F 101%
Cc1cc(NN=Cc2cccc(Cl)c2)c2cc(F)ccc2n1 101%
COc1cccc(C(=O)NCCc2cccc(Cl)c2)c1Oc1ccccc1 97%
CCc1cccc(NC(=O)/C=C/c2ccc3c(c2)CN(C)CC3)c1 94%
CC1CN(Cc2csc(Nc3ccccc3)n2)CC(C)O1 (stereo not given) 91%
CCCCCCCCc1c(C)[nH]c(C)c(I)c1=O 91%
CCc1cc2c3c(N)nc(N)nc3ccc2n1CC 93%
Cc1cc(-c2ccc3c(c2)CCN(CCC2CCC(NC(=O)/C=C/c4cccc(Cl)c4)CC2)CC3)on1 (stereo not given) 101%
CCCCCCc1cnc2nc(N)nc(N)c2c1C 93%
N#Cc1ccc(NC(=O)NC2CCN(CCCCCNC(=O)/C=C/c3ccc(Cl)c(Cl)c3)CC2)cc1 98%
CN1CCN(CCNc2c3ccccc3nc3c2ccc2ccccc23)CC1 101%

Reference: PubChem BioAssay
